Results: PubChem BioAssay (Tox21)
Several values for one entry are separate records, joined by “and”; a condition that tells them apart may be missing. Identical values can stand only once. Results filed as inconclusive are left out. Some compounds were tested as several samples or in several runs, with calls that do not always agree. Activity calls are given as the source filed them. Unless noted, calls come from the whole dose curve; as a rule, active = well fitted curve in the direction sought with a large enough effect in the repeat runs; inconclusive = weak or mixed curves; inactive = no such curve, though single readings can be large; an effect the other way counts as inactive or inconclusive.

Legend:
[1] = qHTS assay to identify small molecule antagonists of the estrogen related receptor (ERR) signaling pathway from Tox21 library - cell viability counter screen (AID 1224834); note: nearly all actives have a fitted effect of over 30% in size; note: potency is the fitted concentration of half-maximal effect
Summary of the method: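 ERR reporter cells, 2,000 per well, rested 6 h, then exposed to compound in DMSO for 17.5 hours at 37 C. Viability read as fluorescence after 30 min with CellTiter-Fluor.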

[2] = target: Luciferin 4-monooxygenase (Photinus pyralis) (UniProt P08659); experiment: qHTS assay to identify small molecule inhibitors of firefly luciferase (AID 1224835); note: nearly all actives have a fitted effect of over 25% in size; note: potency is the fitted concentration of half-maximal effect
Sequence of Luciferin 4-monooxygenase (Photinus pyralis) (P08659 whole entry, looked up): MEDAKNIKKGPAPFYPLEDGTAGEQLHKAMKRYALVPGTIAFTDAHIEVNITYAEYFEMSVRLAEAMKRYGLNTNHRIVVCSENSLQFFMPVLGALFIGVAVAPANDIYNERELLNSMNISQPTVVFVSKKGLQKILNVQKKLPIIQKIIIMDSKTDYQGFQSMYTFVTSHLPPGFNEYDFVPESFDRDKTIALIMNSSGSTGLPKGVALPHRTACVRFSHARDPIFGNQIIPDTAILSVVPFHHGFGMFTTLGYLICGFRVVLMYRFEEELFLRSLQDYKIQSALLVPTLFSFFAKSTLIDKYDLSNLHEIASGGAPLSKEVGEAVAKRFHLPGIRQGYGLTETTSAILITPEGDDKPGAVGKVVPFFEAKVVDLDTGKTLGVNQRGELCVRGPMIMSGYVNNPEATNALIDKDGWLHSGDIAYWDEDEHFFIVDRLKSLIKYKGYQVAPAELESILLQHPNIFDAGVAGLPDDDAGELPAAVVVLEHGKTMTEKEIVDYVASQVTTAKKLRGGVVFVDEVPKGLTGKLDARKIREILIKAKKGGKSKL
Summary of the method: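 Biochemical qHTS: compounds run as interplate titrations against purified firefly enzyme, with D-luciferin and ATP each at its KM concentration. Light output recorded by CCD imaging.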

[3] = qHTS assay to identify small molecule antagonists of the constitutive androstane receptor (CAR) signaling pathway - cell viability counter screen (AID 1224837); note: nearly all actives have a fitted effect of over 45% in size; note: potency is the fitted concentration of half-maximal effect
Summary of the method: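 HepG2 cells stably carrying hCAR and CYP2B6-2.2kb reporter, stimulated with 50 nM CITCO and compounds at 15 concentrations for 23 h at 37 C. Viability measured by CellTiter-Fluor fluorescence.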

[4] = target: Nuclear receptor subfamily 1 group I member 3 (Homo sapiens) (UniProt Q14994); experiment: qHTS assay to identify small molecule antagonists of the constitutive androstane receptor (CAR) signaling pathway (AID 1224838); note: nearly all actives have a fitted effect of over 40% in size; note: potency is the fitted concentration of half-maximal effect
Sequence of Nuclear receptor subfamily 1 group I member 3 (Homo sapiens) (Q14994 whole entry, looked up): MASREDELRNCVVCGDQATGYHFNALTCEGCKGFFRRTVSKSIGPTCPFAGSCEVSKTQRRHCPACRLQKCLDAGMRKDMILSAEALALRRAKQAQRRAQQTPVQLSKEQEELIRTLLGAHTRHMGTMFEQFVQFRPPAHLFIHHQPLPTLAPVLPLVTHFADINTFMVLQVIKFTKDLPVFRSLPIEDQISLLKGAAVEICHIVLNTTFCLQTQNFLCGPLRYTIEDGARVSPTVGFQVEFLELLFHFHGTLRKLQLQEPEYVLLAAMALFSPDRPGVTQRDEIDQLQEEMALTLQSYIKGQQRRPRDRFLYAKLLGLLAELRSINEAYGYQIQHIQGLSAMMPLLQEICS
Summary of the method: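 HepG2 cells stably carrying hCAR and a CYP2B6-2.2kb luciferase reporter, seeded 4 hrs before compound (15 concentrations). Stimulated with 50 nM CITCO for 24 hr at 37 C. ONE-Glo luminescence read after 30 min at room temperature.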

[5] = target: Nuclear receptor subfamily 1 group I member 3 (Homo sapiens) (UniProt Q14994); experiment: qHTS assay to identify small molecule agonists of the constitutive androstane receptor (CAR) signaling pathway (AID 1224839); note: nearly all actives have a fitted effect of over 15% in size; note: potency is the fitted concentration of half-maximal effect
Summary of the method: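 Compounds tested at 15 concentrations on HepG2 cells stably harbouring hCAR and CYP2B6-2.2kb reporter constructs, co-treated with PK11195 (0.75 uM final), 24 h at 37 C; luminescent reporter signal quantified.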

[6] = qHTS assay to identify small molecule antagonists of the estrogen related receptor signaling pathway with the pleiotropic PPARgamma coactivator (PGC) from Tox21 10K library (AID 1224841; call rule not given here; note: actives are mostly falling curves and most rising ones were filed inactive; nearly all actives have a fitted effect of over 50% in size; note: potency is the fitted concentration of half-maximal effect)
Summary of the method: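 PGC/ERR cell line, 2,000 cells/well, pre-incubated 6 hours at 37 C, then exposed to compounds for 18 hours at 37 C; luciferase read with One-Glo luminescence after 30 min at room temperature.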

[7] = qHTS assay to identify small molecule agonists of the estrogen related receptor signaling pathway with the pleiotropic PPARgamma coactivator (PGC) from Tox21 10K library (AID 1224842); note: nearly all actives have a fitted effect of over 15% in size
Summary of the method: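 PGC/ERR reporter cell line, 2,000 cells per well, incubated 6 h at 37 C before 23 nL compound in DMSO was added. After 18 h at 37 C, One-Glo luminescence read following 30 min at room temperature.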

[8] = target: Thyrotropin receptor (Homo sapiens) (UniProt P16473); experiment: qHTS assay to identify small molecule agonists of the thyroid stimulating hormone receptor (TSHR) signaling pathway (AID 1224843; calls by dose curve; note: nearly all actives have a fitted effect of over 45% in size; note: potency is the fitted concentration of half-maximal effect)
Sequence of Thyrotropin receptor (Homo sapiens) (P16473 whole entry, looked up): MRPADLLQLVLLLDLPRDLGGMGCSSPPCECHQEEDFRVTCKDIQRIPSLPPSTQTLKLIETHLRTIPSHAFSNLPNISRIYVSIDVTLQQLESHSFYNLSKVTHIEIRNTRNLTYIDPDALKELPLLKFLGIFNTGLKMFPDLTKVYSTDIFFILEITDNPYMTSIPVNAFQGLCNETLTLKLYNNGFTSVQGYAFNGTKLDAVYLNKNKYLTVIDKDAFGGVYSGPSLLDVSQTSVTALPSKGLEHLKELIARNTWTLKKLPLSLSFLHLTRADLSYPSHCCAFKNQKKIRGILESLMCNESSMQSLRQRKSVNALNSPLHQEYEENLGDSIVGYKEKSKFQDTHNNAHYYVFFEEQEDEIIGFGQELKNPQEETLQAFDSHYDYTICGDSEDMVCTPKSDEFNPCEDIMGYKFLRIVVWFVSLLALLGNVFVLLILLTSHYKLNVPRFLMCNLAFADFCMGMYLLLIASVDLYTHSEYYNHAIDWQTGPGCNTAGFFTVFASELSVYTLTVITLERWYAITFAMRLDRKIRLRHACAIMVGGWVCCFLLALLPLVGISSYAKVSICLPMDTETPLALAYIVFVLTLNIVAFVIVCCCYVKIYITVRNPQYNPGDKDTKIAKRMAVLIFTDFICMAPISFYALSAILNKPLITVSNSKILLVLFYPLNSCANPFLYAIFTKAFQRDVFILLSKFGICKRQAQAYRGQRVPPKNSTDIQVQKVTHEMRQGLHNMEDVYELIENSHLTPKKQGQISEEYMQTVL
Summary of the method: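 TSHR-HEK293 cells in agonist mode, 30 min room-temperature step, then cAMP measured by competitive HTRF (cAMP-d2 with anti-cAMP cryptate) after 1 h at room temperature. Tested at 15 concentrations in triplicate.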

[9] = qHTS assay to identify small molecule antagonists of the estrogen related receptor signaling pathway with the pleiotropic PPARgamma coactivator (PGC) from Tox21 10K library - cell viability counter screen (AID 1224840; active = well fitted cell-killing curve with a large enough effect in the repeat runs, not every such curve was filed as active; note: nearly all actives have a fitted effect of over 40% in size; note: potency is the fitted concentration of half-maximal effect)
Summary of the method: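 PGC/ERR cells (2,000/well) plated 6 h, then compound-treated for 17.5 h at 37 C. Viability measured by CellTiter-Fluor fluorescence after 30 min at 37 C, multiplexed with the pathway assay.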

[10] = qHTS assay to identify small molecule agonists of the constitutive androstane receptor (CAR) signaling pathway - cell viability counter screen (AID 1224836); note: nearly all actives have a fitted effect of over 45% in size; note: potency is the fitted concentration of half-maximal effect
Summary of the method: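 23 h treatment, 37 C, 5% CO2. Cell line: HepG2 stably expressing hCAR with a CYP2B6-2.2kb construct. Co-treatment: PK11195, 0.75 uM final. Read-out: CellTiter-Fluor fluorescence intensity.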

Measured: Potency

Brc1ccc(Br)cc1
not listed: [9] | [10]
inactive: all other assays above

N#Cc1nn(-c2c(Cl)cc(C(F)(F)F)cc2Cl)c(N)c1S(=O)C(F)(F)F (centres undefined)
active: [1] 27.5 µM and 29.8 µM | [6] 7.74 µM and 21.1 µM
not listed: [10]
inactive: all other assays above

Clc1ccccc1-c1nnc(-c2ccccc2Cl)nn1
inactive: [1] | [3] | [4] | [9] | [8]
active: [2] 1.4 µM and 708 nM | [5] 30.4 µM and 9.66 µM

c1ccc(C2CO2)cc1 (centres undefined)
inactive: [1] | [2] | [3] | [9] | [8]

CC1(C)C(C(=O)OC(C#N)c2cccc(Oc3ccccc3)c2)C1(C)C (centres undefined)
active: [5] 12.3 µM and 24.3 µM | [6] 27.5 µM
not listed: [1] | [8]
inactive: all other assays above

COP(=S)(OC)Oc1ccc(S(=O)(=O)N(C)C)cc1
not listed: [1]
inactive: all other assays above

N#Cc1c(Cl)c(Cl)c(Cl)c(C#N)c1Cl
inactive: [2] | [5]
active: [1] 7.55 µM and 21.7 µM | [3] 15.1 µM and 9.69 µM | [4] 5.34 µM and 4.33 µM | [9] 4.24 µM and 6.11 µM | [8] 2.68 µM and 3.86 µM

CC(C)=CC1C(C(=O)OCc2cccc(Oc3ccccc3)c2)C1(C)C (centres undefined)
active: [5] 4.86 µM and 6.68 µM
not listed: [1]
inactive: all other assays above

CCCCCCCC[N+](C)(CCCCCCCC)CCCCCCCC
active: [10] 17.2 µM and 7.7 µM and 48.6 µM | [3] 19.3 µM and 13.7 µM and 17.2 µM | [4] 17.2 µM and 15.4 µM | [9] 9.67 µM and 1.37 µM and 13.7 µM
inactive: [2] | [5]

O=C1Nc2ccc(Cl)cc2C(c2ccccc2)=NC1O (centres undefined)
not listed: [1]
inactive: all other assays above

COc1ccc(C=O)cc1OC
not listed: [8] | [9] | [10]
inactive: all other assays above

NC(=O)CN1CCCC1=O
not listed: [8] | [10]
inactive: all other assays above

COP(=O)(NC(C)=O)SC (centres undefined)
inactive: [2] | [10] | [3] | [4] | [5] | [9]

Oc1ccc(Cl)cc1Cl
not listed: [1] | [8]
inactive: all other assays above

Nc1ccc([N+](=O)[O-])cc1N
active: [1] 48.5 µM and 24.3 µM | [2] 79.6 µM | [3] 61.1 µM and 27.3 µM | [9] 43.2 µM
inactive: [6] | [7]

O=[N+]([O-])/N=C1\NCCN1Cc1ccc(Cl)nc1
not listed: [10]
inactive: all other assays above

[CH3][Sn]([Cl])([Cl])[Cl]
not listed: [6] | [7] | [10]
inactive: all other assays above

COC(=O)Nc1nc2ccccc2[nH]1
inactive: [1] | [2] | [3] | [4] | [8]

CC(C)(c1ccc(OCC2CO2)cc1)c1ccc(OCC2CO2)cc1 (centres undefined)
69.5 µM (active) and inactive: [6]
not listed: [9] | [10]
inactive: all other assays above

N#CC(c1ccccc1)c1ccccc1
not listed: [10]
inactive: all other assays above

COc1ccc(CO)cc1
inactive: [1] | [10] | [3] | [8]

CN(C)c1ccccc1
not listed: [1] | [4] | [5]
inactive: all other assays above

CC(C)(C#N)N=NC(C)(C)C#N
inactive: [2] | [3] | [4] | [5] | [9] | [8]

CC1=C(C(=O)Nc2ccccc2)SCCO1
active: [2] 36.2 µM and 44.8 µM
inactive: [3] | [6] | [7] | [8]

c1ccc2c(c1)Nc1ccccc1S2
inactive: [10] | [3] | [4] | [6] | [7]
active: [5] 30.6 µM

C[N+](C)(C)CC(=O)O
inactive: [2] | [10] | [3] | [9]

Oc1ccc(Cl)cc1Cc1ccccc1
31 µM (active) and inactive: [5]
not listed: [1] | [6] | [7]
inactive: all other assays above
